Source: PubChem BioAssay (Tox21)
Records with an inconclusive call do not appear. A call without a number means that no potency is given here. Values without a mark were called inactive. Activity calls are given as the source filed them. Unless noted, calls follow the shape of the dose curve; as a rule, active = well fitted curve in the direction sought with a large enough effect in the repeat runs; inconclusive = weak or mixed curves; inactive = no such curve, though single readings can be large; an effect the other way counts as inactive or inconclusive.

Tests used:
[1] = qHTS assay to identify small molecule agonists of the NFkB signaling pathway (AID 1159509; active = well fitted curve in the direction sought with a large enough effect in the signal ratio in the repeat runs, not every such curve was filed as active; the % refers to the signal ratio; also: series mostly up to about 61 µM)
Method in brief: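 NFkB-bla ME-180 cells carry a beta-lactamase reporter under an NF-kB response element. They were plated overnight, then exposed to compounds for 5 h at 37 C. Read-out is LiveBLAzer FRET after 1.5 hr at room temperature (405 nm excitation; 460/530 nm emission).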

[2] = qHTS assay to identify small molecule agonists of the NFkB signaling pathway - cell viability counter screen (AID 1159515; calls by dose curve; also: series mostly up to about 61 µM; nearly all actives have a fitted effect of over 55% in size)
Method in brief: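 NFkB-bla ME-180 cells, 2,000/well, were plated overnight at 37 C, 5% CO2, then exposed to compounds in DMSO for 5 hr. After the bla FRET read, CellTiter-Glo was added to the same wells; luminescence was read after 30 min at room temperature.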

[3] = qHTS assay to identify small molecule agonists of the endoplasmic reticulum stress response signaling pathway (AID 1159516; active = well fitted activation curve with a large enough effect in the signal ratio in the repeat runs, not every such curve was filed as active; the % refers to the signal ratio)
Method in brief: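 CellSensor ESRE-bla HeLa cells, carrying a beta-lactamase reporter driven by the ER stress response element, were plated overnight and exposed to compounds for 5 hr at 37 C. Reporter activity was read as FRET substrate fluorescence after 2 hr at room temperature.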

[4] = qHTS assay to identify small molecule agonists of the endoplasmic reticulum stress response signaling pathway - cell viability counter screen (AID 1159517; calls by dose curve; also: series mostly up to about 61 µM; nearly all actives have a fitted effect of over 50% in size)
Method in brief: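 HeLa cells carrying an ESRE-driven beta-lactamase reporter receive compound for 5 hr at 37 C. Cell viability is then gauged with CellTiter-Glo by luminescence, 30 min at room temperature.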

[5] = qHTS assay to identify small molecule antagonists of the retinoid-related orphan receptor gamma (ROR-gamma) signaling pathway - cell viability counter screen (AID 1159520); also: nearly all actives have a fitted effect of over 50% in size
Method in brief: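 Cytotoxicity was read from cellular ATP (CellTiter-Glo luminescence) after 16 hr at 37 C with 1 uM doxycycline induction. The inducer was added 2 hr after compound transfer to Tet-on ROR gamma CHO cells.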

[6] = molecular target: Nuclear receptor ROR-gamma (Homo sapiens) (UniProt P51449); assay: qHTS assay to identify small molecule antagonists of the retinoid-related orphan receptor gamma (ROR-gamma) signaling pathway (AID 1159521;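 also: CHO cells with doxycycline inducible ROR-gamma driving an RORE luciferase reporter; top concentration of the series differs between compounds; nearly all actives have a fitted effect of over 50% in size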)
Method in brief: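 Luminescence readout (ONE-Glo, 30 min RT) after 16 h doxycycline induction; loss of signal scored as antagonism. CHO cells with TET-inducible RORγ and RORE-LUC reporter; compounds added 2 h before 1 uM final doxycycline.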

[7] = qHTS assay to identify small molecule agonists of the AP-1 signaling pathway - cell viability counter screen (AID 1159525; calls by dose curve; also: nearly all actives have a fitted effect of over 55% in size)
Method in brief: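 Luminescent ATP readout (Cell Titer Glo, 30 min RT), normalised to DMSO and tetra n-octyl ammonium bromide controls. Cells were ME-180 AP-1-bla in 0.5% dialyzed FBS Opti-MEM, with a 5 h, 37 °C compound exposure.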

[8] = qHTS assay to identify small molecule agonists of the RXR signaling pathway - cell viability counter screen (AID 1159529); also: series mostly up to about 77 µM; nearly all actives have a fitted effect of over 50% in size
Method in brief: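 Luminescence from CellTiter-Glo (30 min, RT) measured viability in the same wells as the beta-lactamase reporter readout. Cells: GeneBLAzer RXR-alpha HEK 293T, 2% charcoal-stripped FBS. Compound exposure 16 hr, 37 C.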

[9] = qHTS assay to identify small molecule antagonists of the retinoid acid receptor (RAR) signaling pathway - cell viability counter screen (AID 1159551); also: nearly all actives have a fitted effect of over 35% in size
Method in brief: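 C3RL4 cells were seeded overnight at 37 C, then treated with compounds plus 1 uM (final) retinol for 6 h at 37 C. Viability was read as ATP by CellTiter-Glo luminescence after 30 min at room temperature.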

[10] = qHTS assay to identify small molecule agonists of the retinoic acid receptor (RAR) signaling pathway (AID 1159553)
Method in brief: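 C3RL4 cells carrying a RARE luciferase reporter were plated overnight at 37 C, then exposed to compounds in DMSO for 6 hr at 37 C and 5% CO2. Luminescence was read 30 min after luciferase reagent addition at room temperature.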

[11] = qHTS assay to identify small molecule agonists of the vitamin D receptor (VDR) signaling pathway - cell viability counter screen (AID 743224)
Method in brief: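 VDR-bla cells were preincubated 4 h at 37C/5% CO2, then exposed to compounds for 16 h. After the 2 h room-temperature bla FRET read, CellTiter-Glo was added to the same wells and luminescence read after 30 min.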

[12] = qHTS assay to identify small molecule agonists of the AP-1 signaling pathway (AID 1159526; calls by dose curve)
[13] = molecular target: Retinoic acid receptor RXR-alpha (Homo sapiens) (UniProt P19793); assay: qHTS assay to identify small molecule agonists of the RXR signaling pathway (AID 1159527; calls by dose curve; also: nearly all actives have a fitted effect of over 35% in size)
Chain of Retinoic acid receptor RXR-alpha (Homo sapiens) (P19793 whole entry, looked up): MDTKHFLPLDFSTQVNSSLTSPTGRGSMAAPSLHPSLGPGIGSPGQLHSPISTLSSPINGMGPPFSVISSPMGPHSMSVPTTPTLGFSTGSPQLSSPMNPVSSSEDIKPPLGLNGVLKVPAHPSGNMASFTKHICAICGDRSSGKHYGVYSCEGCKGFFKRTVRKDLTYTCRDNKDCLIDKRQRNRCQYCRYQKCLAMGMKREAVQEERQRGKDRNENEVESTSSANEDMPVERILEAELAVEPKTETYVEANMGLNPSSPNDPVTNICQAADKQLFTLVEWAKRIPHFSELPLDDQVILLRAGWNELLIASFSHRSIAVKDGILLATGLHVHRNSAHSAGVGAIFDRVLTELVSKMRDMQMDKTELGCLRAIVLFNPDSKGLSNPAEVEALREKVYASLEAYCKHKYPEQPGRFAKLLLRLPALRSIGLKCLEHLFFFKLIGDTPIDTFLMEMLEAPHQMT
Method in brief: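 Agonist mode; 9-cis retinoic acid positive control. HEK 293T UAS-bla reporter cells, 2% charcoal-stripped FBS, 16 hr compound exposure at 37 C/5% CO2. LiveBLAzer B/G FRET substrate 2 hr RT; ex 405, em 460/530 nm.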

[14] = qHTS assay to identify small molecule antagonists of the retinoic acid receptor (RAR) signaling pathway (AID 1159552; also: nearly all actives have a fitted effect of over 50% in size; also: potency is read from the fitted curve at half-maximal effect)
Method in brief: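 Luminescence from a RARE luciferase reporter in C3RL4 cells served as read-out. Cells received compounds together with 1 uM final retinol and incubated 6 hr at 37 C before detection reagent was added for 30 min at room temperature.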

[15] = qHTS assay to identify small molecule antagonists of the vitamin D receptor (VDR) signaling pathway - cell viability counter screen (AID 743225); also: nearly all actives have a fitted effect of over 50% in size
Method in brief: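 Viability counter screen run in the same wells as the beta-lactamase reporter assay: HEK 293T VDR-UAS-bla cells, 16 h compound exposure at 37C with 3 nM (final) 1-alpha,25-dihydroxyvitamin D3. CellTiter-Glo luminescence, 30 min, room temperature.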

SMILES	outcome [1]	outcome [2]	outcome [3]	Potency [4]	Potency [5]	Potency [6]	Potency [7]	Potency [8]	Potency [9]	Potency [10]	Potency [11]	outcome [12]	Potency [13]	Potency [14]	outcome [15]
CCC(=O)C(CCN(C)C)(c1ccccc1)c1ccccc1	inactive	inactive	inactive	inactive	inactive	inactive	inactive	inactive	inactive	inactive	–	–	–	–	–
Cc1cc(C)nc(Nc2ccccc2)n1	inactive	inactive	inactive	inactive	inactive	–	inactive	inactive	inactive	–	inactive	inactive	inactive	inactive	–
O=C(O)c1cccc(Cl)c1	inactive	inactive	inactive	inactive	inactive	–	inactive	inactive	inactive	inactive	inactive	inactive	inactive	inactive	inactive
Oc1c(Cl)cccc1Cl	inactive	inactive	inactive	inactive	inactive	–	inactive	inactive	inactive	–	inactive	inactive	–	inactive	inactive
O=C1OC(=O)C2C1C1(Cl)C(Cl)=C(Cl)C2(Cl)C1(Cl)Cl (stereo not drawn)	inactive	inactive	inactive	inactive	inactive	–	inactive	inactive	inactive	inactive	inactive	inactive	–	inactive	inactive
COC(C)(C)C	inactive	inactive	inactive	inactive	inactive	–	inactive	inactive	inactive	inactive	inactive	inactive	inactive	inactive	inactive
Cc1ccccc1CO[C@@H]1C[C@@]2(C(C)C)CC[C@]1(C)O2	inactive	inactive	inactive	inactive	inactive	–	inactive	–	–	inactive	–	inactive	inactive	–	inactive
c1ccc(N2CCNCC2)cc1	inactive	inactive	inactive	inactive	inactive	–	inactive	inactive	inactive	–	inactive	inactive	inactive	–	inactive
COC(=O)c1ccccc1S(=O)(=O)NC(=O)Nc1nc(C)cc(C)n1	inactive	inactive	inactive	inactive	inactive	–	inactive	inactive	inactive	inactive	inactive	inactive	–	inactive	inactive
COP(=S)(OC)Oc1c(Cl)cc(C)cc1Cl	inactive	inactive	inactive	inactive	inactive	–	inactive	inactive	inactive	inactive	inactive	inactive	inactive	inactive	inactive
Nc1ccccc1Cl	inactive	inactive	inactive	inactive	inactive	–	inactive	inactive	inactive	–	inactive	inactive	–	–	inactive
CC(C)[N+](=O)[O-]	inactive	inactive	inactive	inactive	inactive	–	inactive	inactive	inactive	inactive	inactive	inactive	inactive	inactive	inactive
CC(C)(C)NCC(O)c1cc(Cl)c(N)c(Cl)c1 (stereo not drawn)	inactive	inactive	inactive	inactive	inactive	–	inactive	inactive	inactive	–	inactive	inactive	inactive	–	inactive
COC(=O)c1ccccc1S(=O)(=O)NC(=O)N(C)c1nc(C)nc(OC)n1	inactive	inactive	inactive	inactive	inactive	–	inactive	inactive	inactive	inactive	inactive	inactive	inactive	inactive	–
CC(Cl)(Cl)[N+](=O)[O-]	inactive	inactive	inactive	inactive	inactive	–	inactive	inactive	inactive	inactive	–	inactive	inactive	inactive	inactive
Clc1ccccc1N1CCNCC1	inactive	inactive	inactive	inactive	inactive	–	inactive	inactive	inactive	inactive	inactive	inactive	–	inactive	inactive
CCCCc1c(C)nc(NCC)[nH]c1=O	inactive	inactive	inactive	inactive	inactive	–	inactive	inactive	inactive	–	inactive	inactive	inactive	–	inactive
OC(c1ccc(F)cc1)(c1cncnc1)c1ccccc1Cl (stereo not drawn)	inactive	inactive	inactive	inactive	inactive	–	inactive	inactive	inactive	inactive	inactive	inactive	–	inactive	inactive
C#C[C@]1(O)C=C[C@H]2[C@@H]3CCC4=CC(=O)CC[C@@H]4[C@H]3CC[C@@]21CC	inactive	inactive	inactive	inactive	inactive	–	inactive	inactive	inactive	inactive	inactive	inactive	inactive	11.9 µM (active)	inactive
C#CCN1C(=O)COc2cc(F)c(N3C(=O)C4=C(CCCC4)C3=O)cc21	inactive	inactive	inactive	inactive	inactive	–	inactive	inactive	inactive	inactive	inactive	inactive	inactive	inactive	inactive
